The record followed here is PubChem BioAssay.

Structures are written as SMILES. Active and inactive are the calls of the source.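 Rule for the calls, unless noted: active = inhibition above 20% together with a positive visual image hit; inconclusive = visual image hit but inhibition not above 20%; inactive = no visual image hit.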

Test [1] in a line: inhibitors of TNFa-induced NFkB p65 translocation, primary screen, imaging, HUVEC, MLSMR starter and 10KST1 sets (AID 438).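 For inhibition: signal is the nuclear over cytoplasmic p65 intensity ratio per well.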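 Note: compound added about 3h40 before a 20 min TNFalpha stimulation.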 As to conditions: HUVEC TNFa-induced p65 nuclear translocation; cell count: measured here: nuclei count (cytotoxicity indicator), at 2.08 µM; inhibition: at 2 µM, stronger effect = higher value, 0% TNFa-plus-vehicle, 100% no-TNFa wells.
Test [2] can be described thus: reduction of polyQ htt aggregates in cells – imaging, exon1htt(103Q)mCFP cells, high-content imaging, primary screen (AID 483;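 active = visual image review flags a hit and inhibition of aggregation exceeds 20%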;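 note: compound exposure lasted 3 days before fixation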;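 for nuclei count: percent of the per-plate median nuclei count of sample wells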). Particulars: exon1htt(103Q)mCFP cell line, aggregate imaging, at 2 µM; inhibition of aggregation: stronger effect = higher value; nuclei count: measured here: cell count, toxicity.
Test [3] is described as follows: endothelial E-selectin expression blockers – imaging, HUVEC, immunofluorescence, MLSMR starter and 10KST1 sets, primary screen (AID 487;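 active = visually confirmed hit in the image check and inhibition above 20%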;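 for inhibition: signal is fraction of cell area covered by stained E-selectin grains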;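 for nuclei count: 100% = median nuclei count of all wells on the same plate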). As to conditions: HUVEC TNFalpha-induced E-selectin immunofluorescence imaging, at 2 µM; inhibition: stronger effect = higher value; nuclei count: measured here: cell number, toxicity.
Test [4] addresses Voltage-gated potassium channel subunit beta-2 (Rattus norvegicus) (UniProt P62483). The test can be described thus: inhibitors of rat Kvbeta2 reductase activity – biochemical, NADPH fluorescence, primary screen (AID 622;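 active = fluorescence slope higher than the sample average by over 3 SD, cut at about -0.22 in these data, passing the limit was not always enough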;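 note: slope of raw intensity against log time taken from 70 to 1610 s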). Particulars: recombinant KvBeta, 4-cyanobenzaldehyde reduction, at 10 µM, stronger effect = higher value.
For test [5] the target is unchanged. Nature of the test: enhancers of rat Kvbeta2 NADPH turnover – biochemical, NADPH fluorescence, primary screen (AID 623;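 active = NADPH fluorescence slope more negative than the mean of all samples by about 3 SD, 99.7% confidence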;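 note: fluorescence intensity change per second fitted from 20 to 320 s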). As to conditions: Recombinant KvBeta, NADPH fluorescence decrease slope, 10 min; at 10 µM; stronger effect = lower value.
The target of test [6] is Alpha-2C adrenergic receptor (Homo sapiens) (UniProt P18825). Nature of the test: compounds altering alpha2C-coupled GIRK flux – cell-based, HEK293 alpha2C/GIRK1/2, thallium flux, primary screen (AID 624;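 active = fluorescence slope after compound addition differing from the mean of all screened samples at 99.7% confidence, in either direction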;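 note: slope of fluorescence ratio to pre-addition baseline per second over 15 to 24 s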). Particulars: thallium flux BTC fluorescence, at 10 µM, actives lie on both sides.
A short description of test [7]: blockers of RIG-like receptor reporter activation – cell-based, Sendai virus stimulus, luciferase, 10K MLSCN set, TLR/RLR signaling modifier project, primary screen (AID 602276;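 active = inhibition at or above 50% at 10 µM; inactive = inhibition below 50%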;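 note: firefly luciferase from ISG56 promoter only with Renilla not read in this screen; 0% = Sendai virus plus DMSO and 100% = medium plus DMSO without virus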). As to conditions: HEK293 RL24 IRF3 luciferase reporter, at 10 µM, stronger effect = higher value. On the technique in general: A reporter such as luciferase makes a cellular process visible.
Test [8] can be described thus: TLR3 IRF3 reporter activation blockers – cell-based, poly I:C stimulus, luciferase, 10K MLSCN set, primary screen (AID 602277;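 active = inhibition of the reporter signal at or above 50%; inactive = inhibition below 50%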). As to conditions: HEK293-TLR3 RL24 IRF3 luciferase reporter, at 10 µM, stronger effect = higher value.

Chain of Voltage-gated potassium channel subunit beta-2 (Rattus norvegicus) (P62483 whole entry, looked up): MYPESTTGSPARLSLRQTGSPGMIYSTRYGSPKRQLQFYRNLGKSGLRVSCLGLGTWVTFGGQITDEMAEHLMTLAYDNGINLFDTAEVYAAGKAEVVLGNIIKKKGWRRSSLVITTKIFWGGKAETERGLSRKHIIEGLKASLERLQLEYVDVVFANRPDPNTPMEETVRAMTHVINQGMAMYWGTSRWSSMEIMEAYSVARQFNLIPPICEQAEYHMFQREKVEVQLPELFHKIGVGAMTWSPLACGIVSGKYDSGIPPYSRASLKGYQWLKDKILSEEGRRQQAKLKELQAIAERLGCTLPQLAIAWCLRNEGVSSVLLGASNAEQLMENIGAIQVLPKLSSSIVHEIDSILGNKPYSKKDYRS
Chain of Alpha-2C adrenergic receptor (Homo sapiens) (P18825 whole entry, looked up): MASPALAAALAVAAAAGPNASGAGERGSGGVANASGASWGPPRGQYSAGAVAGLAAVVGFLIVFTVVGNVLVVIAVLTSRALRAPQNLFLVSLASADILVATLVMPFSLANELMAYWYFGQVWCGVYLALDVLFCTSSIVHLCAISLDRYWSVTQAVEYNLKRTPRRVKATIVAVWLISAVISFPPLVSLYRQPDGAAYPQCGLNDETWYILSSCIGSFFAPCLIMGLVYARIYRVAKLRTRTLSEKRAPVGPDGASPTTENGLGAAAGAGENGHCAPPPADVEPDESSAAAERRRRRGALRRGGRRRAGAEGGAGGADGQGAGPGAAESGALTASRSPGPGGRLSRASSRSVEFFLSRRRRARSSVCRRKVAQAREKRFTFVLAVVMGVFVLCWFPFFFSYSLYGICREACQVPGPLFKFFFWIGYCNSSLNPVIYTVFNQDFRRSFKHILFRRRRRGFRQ

A word on the inhibition: it is the relative decrease from the control value, in per cent. As to `Cc1c(NC(=O)c2nn(C)c(=O)c3ccccc23)c(=O)n(-c2ccccc2)n1C`, in test [1], the cell count came to 426. Also, the inhibition was 4.2% (inactive) in test [1], -56.3% (inactive) in test [3], 0.784% (inactive) in test [7] and -0.356% (inactive) in test [8]. Besides, the inhibition of aggregation in test [2] was -1.2% (inactive). Besides, the nuclei count is 98.9% in test [2] and 136% in test [3]. For the same compound, the fluorescence slope in test [4] is -0.496 (inactive). For the same compound, in test [5], the NADPH fluorescence slope was -1.3e-05 (inactive). Also, in test [6], the slope was 0.00499 (inactive).

Consider `Fc1ccc(-c2nnc3ccc(N4CCCC4)nn23)cc1`, for which, in test [1], the cell count stood at 662. For the same compound, the inhibition in test [1] is 0.5% (inactive); in test [3], -61.6% (inactive); in test [7], 3.21% (inactive); in test [8] it was -61.2% (inactive). The inhibition of aggregation in test [2] was -1% (inactive). Besides, the nuclei count was found to be 97.7% in test [2] and 120% in test [3]. For the same compound, the fluorescence slope in test [4] is -0.56 (inactive). Besides, the NADPH fluorescence slope in test [5] was 2e-05 (inactive). Also, the slope in test [6] was 0.00653 (inactive).

As to `CCC(=O)c1ccc(OCC(O)CN2CCN(S(=O)(=O)N3CCCCC3)CC2)cc1` (centres undefined), the cell count in test [1] is 450. Moreover, the inhibition is 1.3% (inactive) in test [1], -47.7% (inactive) in test [3], 14.1% (inactive) in test [7] and 9.85% (inactive) in test [8]. For the same compound, the inhibition of aggregation in test [2] is -4.1% (inactive). Moreover, the nuclei count in test [2] amounted to 102%; in test [3] it was 184%. Moreover, the fluorescence slope in test [4] is -0.592 (inactive). Also, the NADPH fluorescence slope in test [5] is -1.7e-05 (inactive). Besides, in test [6], the slope is 0.00309 (inactive).

`CCC(C)(C(=O)NC1CCCC1)N(Cc1cccs1)C(=O)Cc1cccs1` (centres undefined): in test [1], the cell count was determined as 698. In addition, the inhibition in test [1] is -0.9% (inactive); in test [3] it was -7.8% (inactive); in test [7], 14.4% (inactive); in test [8] it was 44.6% (inactive). Further, the inhibition of aggregation in test [2] is 21% (inactive). Moreover, the values for the nuclei count in test [2] and in test [3] were 127% and 112%, respectively. For the same compound, the fluorescence slope in test [4] was -0.473 (inactive). Moreover, the NADPH fluorescence slope in test [5] is -0.000168 (inactive). Moreover, in test [6], the slope is 0.00631 (inactive).

With `COc1ccccc1OCC(=O)Nc1ccc(S(=O)(=O)Nc2nc(C)cc(C)n2)cc1`, in test [1], the cell count came to 376. Further, the inhibition in test [1] is 0% (inactive); in test [3], -84% (inactive); in test [7], 11.5% (inactive); in test [8], 17.1% (inactive). In test [2], the inhibition of aggregation was -13.8% (inactive). Besides, the results for the nuclei count in test [2] and in test [3] were 102% and 121%, respectively. For the same compound, the fluorescence slope in test [4] is -0.335 (inactive). Further, in test [5], the NADPH fluorescence slope was -6.1e-05 (inactive). Further, the slope in test [6] is 0.00524 (inactive).

With `O=S1(=O)CCC(N=Cc2cc(Br)ccc2O)C1` (centres undefined), the cell count in test [1] was 500. The inhibition is -13.1% (inactive) in test [1], 18% (inactive) in test [3], 17.3% (inactive) in test [7] and 22.5% (inactive) in test [8]. For the same compound, in test [2], the inhibition of aggregation was 32.5% (inactive). In addition, the nuclei count in test [2] stood at 76.6%; in test [3], 97.7%. Besides, the fluorescence slope in test [4] is -0.498 (inactive). Moreover, the NADPH fluorescence slope in test [5] is -4e-05 (inactive). For the same compound, the slope in test [6] was 0.0045 (inactive).

For the compound `CCOC(=O)c1cc(-c2nnc(-c3ccc(Oc4ccccc4)cc3)o2)c(C)nc1C`, the cell count in test [1] was 761. Further, the inhibition in test [1] was -3.9% (inactive); in test [3] it was -20.7% (inactive); in test [7], 7.09% (inactive); in test [8] it was 12.2% (inactive). Also, the inhibition of aggregation in test [2] was 17.5% (inactive). For the same compound, the nuclei count in test [2] was 102%; in test [3], 110%. Also, the fluorescence slope in test [4] was -0.499 (inactive). Further, the NADPH fluorescence slope in test [5] was -2.6e-05 (inactive). In addition, the slope in test [6] is 0.0114 (active).

For the compound `CCN1CCN(CCCNC(=O)c2cc3sccc3n2CC)CC1`, the cell count in test [1] is 605. Moreover, the inhibition is 11% (inactive) in test [1], 37.9% (inactive) in test [3], -14.9% (inactive) in test [7] and 15.5% (inactive) in test [8]. Further, the inhibition of aggregation in test [2] was -0.9% (inactive). In addition, the nuclei count in test [2] came out at 105%; in test [3] it was 108%. Also, the fluorescence slope in test [4] was -0.586 (inactive). In test [5], the NADPH fluorescence slope was -3.5e-05 (inactive). Besides, in test [6], the slope is 0.00699 (inactive).

Turning to `O=C(NCc1cccnc1)c1ccc(Cl)c(Cl)c1`, the cell count in test [1] was 751. Further, the inhibition in test [1] was -5% (inactive); in test [3], 16.9% (inactive); in test [7], 17% (inactive); in test [8], 7.17% (inactive). Also, in test [2], the inhibition of aggregation was 25.4% (inactive). Moreover, the nuclei count in test [2] and in test [3] was 102% throughout. The fluorescence slope in test [4] was -0.639 (inactive). In test [5], the NADPH fluorescence slope is -5.9e-06 (inactive). The slope in test [6] was 0.00439 (inactive).
